Screening results as filed in PubChem.
Hits are enriched below; roughly 0.89% of the tested compounds scored in any of these assays.
LAP4 TOR yeast: modulators of TOR pathway LAP4-GFP in S. cerevisiae. S. cerevisiae LAP4-GFP multiplex, flow cytometry GFP, 3 h; median GFP as percent of DMSO wells. GFP response vs DMSO, % at 10 µM. 0.34% of 320,000 active;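 active means GFP response vs DMSO above a set limit, about the screen mean plus 3 SD, cut at about 150% in these data; inconclusive means under 70 cell events counted for the yeast strain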
RPL19A TOR yeast: modulators of TOR pathway RPL19A-GFP in S. cerevisiae. 0.3% of 330,000 active. percent response vs DMSO, % at 10 µM. S. cerevisiae RPL19A-GFP strain, flow cytometry, 3 h; active compounds read low;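 active means percent response vs DMSO below 50%; inconclusive means fewer than 70 events counted for the yeast strain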;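 further: median channel GFP fluorescence of the barcoded RPL19A-GFP strain; ratio of sample median GFP to plate DMSO average so 100% = DMSO; lower means less RPL19A-GFP as with rapamycin TOR inhibition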
MEP2-GFP yeast: yeast TOR pathway MEP2-GFP modulation; 0.51% of 330,000 active; S. cerevisiae MEP2-GFP strain, flow cytometry GFP, 3 h; 100% = DMSO control level; AID 2016; GFP response vs DMSO, % at 10 µM;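 active means GFP response versus DMSO above a set limit, roughly screen mean plus 3 SD, cut at about 180% in these data; inconclusive means fewer than 70 cells counted for a yeast strain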;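 further: median GFP fluorescence of the barcode-gated MEP2-GFP cells per well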
CIT2-GFP yeast: modulators of TOR pathway CIT2-GFP in S. cerevisiae | S. cerevisiae CIT2-GFP strain, flow cytometry, 3 h; 100 means same as DMSO wells | GFP response vs DMSO, % at 10 µM | 0.065% of 320,000 active | AID 2029;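 active means GFP response relative to DMSO above a set limit, near the screen mean plus 3 SD, cut at about 150% in these data; inconclusive means Fewer than 70 cells measured for a yeast strain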;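 further: ratio of well median GFP fluorescence to mean of DMSO wells on the plate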
AGP1 TOR yeast: alters AGP1-GFP fluorescence in TOR pathway yeast screen; S. cerevisiae AGP1-GFP multiplex flow cytometry, 3 h; GFP as percent of DMSO wells; 0.02% of 320,000 active; GFP response vs DMSO, % at 10 µM;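 active means GFP response relative to DMSO above a set limit, near screen average plus 3 SD, cut at about 150% in these data; inconclusive means fewer than 70 cells counted for the yeast strain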;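 further: median GFP channel fluorescence of the gated AGP1 strain per well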
The depositor's hits bear a star; ? = inconclusive; . = no result given; [ ] = dose if it differs, or a comment.

SMILES | LAP4 TOR yeast | RPL19A TOR yeast | MEP2-GFP yeast | CIT2-GFP yeast | AGP1 TOR yeast
Cc1ccsc1CNC12CC3CC(CC(C3)C1)C2 | 94.1 | 90.5 | 93.6 | 90.8 | 94.4
CSc1nnc(C)c(=O)n1COC(=O)c1ccc(S(=O)(=O)N(C)C)cc1 | 93.1 | 98.3 | 96.7 | 102.4 | 102.8
O=C(CSc1cc(Cl)ccc1Cl)Nc1ccc(N2CCOCC2)cc1 | 110.3 | 100.0 | 108.3 | 93.3 | 99.6
CCCn1cc(CN2CCC(n3nccc3NC(=O)c3ccc4c(c3)OCO4)CC2)c(C)n1 | 99.0 | 100.2 | 98.4 | 105.1 | 107.4
O=C(COc1ccccc1[N+](=O)[O-])Nc1ccc(Br)cc1 | 88.5 | 55.9 | 605.4*[may fluoresce violet] | ? | 20.8
N=c1n(CCN2CCCCC2)c2ccccc2n1CC(=O)c1ccc(Cl)c(Cl)c1 | 168.4* | 92.2 | 128.3 | 86.8 | 89.6
Cc1ccc(CNS(=O)(=O)c2ccc(CN3C(=O)c4cccnc4C3=O)cc2)o1 | 81.8 | 26.7*[may fluoresce violet] | 126.7 | ? | ?
COc1ccc(S(=O)(=O)N(C)c2ccc(C(=O)Nc3ccccc3C(=O)N3CCOCC3)cc2)cc1OC | 105.6 | 103.5 | 103.8 | 109.0 | 105.9
O=C1OC(c2ccccc2)c2ccccc21 (configuration not stated) | 101.6 | 101.4 | 114.8 | 104.9 | 112.7
Clc1ccc(SCc2cc(-c3ccccc3)on2)cc1 | 82.9 | 52.8 | 217.9*[may fluoresce violet] | ? | ?
CCOc1ccccc1NC(=O)COC(=O)COc1c(Cl)cc(Cl)c2ccc(C)nc12 | 103.5 | 95.7 | 93.0 | 95.3 | 104.2
Cc1ccc(-n2c(C)cc(C(=O)COC(=O)c3ccc[nH]c3=O)c2C)cc1C | 149.8 | 58.3 | 85.8 | 81.0 | 84.8
C#CC[N+]1(CC#Cc2ccccc2)CCOCC1 | 98.7 | 37.5*[may fluoresce violet] | 193.6*[may fluoresce violet] | ? | ?
O=C(/C=C/c1cccc(Cl)c1)c1ccc([N+](=O)[O-])o1 | 135.2 | 58.0 | 202.0*[may fluoresce violet] | ? | 15.0
CC(=O)c1sc2nc(C)c3c(c2c1N)CCCC3 | 167.2* | 68.6 | 96.1 | 55.2 | 106.8
Cc1cc([N+](=O)[O-])ccc1NC(=O)c1cccc(NC(=O)C(C)C)c1 | 70.4 | 74.6 | 191.1*[may fluoresce violet] | ? | ?
CC(C)C(NC(=O)c1ccc(C(C)(C)C)cc1)C(=O)Nc1cccc(S(N)(=O)=O)c1 (configuration not stated) | 101.3 | 97.4 | 100.4 | 100.8 | 100.1
C[C@@]12C(=O)N(CCc3c[nH]c4ccccc34)CC(=O)N1[C@H]1c3ccccc3OC[C@@H]1[C@@H]2c1ccccc1 | 93.3 | 97.1 | 97.9 | 101.9 | 96.0
O=C1Nc2ccc(Br)cc2/C1=C/C1CC=CCC1 (configuration not stated) | 192.1* | 79.0 | 91.5 | 96.7 | 89.6
O=c1c2c(-c3cccs3)csc2ncn1/N=C/c1ccccn1 | 155.7* | 82.2 | 91.1 | 82.6 | 100.0
Nc1nc(Nc2cccc(Cl)c2)nc(NCCO)c1[N+](=O)[O-] | 108.4 | 96.4 | 101.9 | 99.3 | 108.2
Cn1c(=O)c2c(ncn2CC(=O)Nc2ccccc2)n(C)c1=O | 88.1 | 58.7 | 210.1*[may fluoresce violet] | ? | .
O=S(=O)(c1ccc(SCCO)nc1)N1CCOCC1 | 108.7 | 103.7 | 100.8 | 103.2 | 108.4
CC1CCN(Cc2csc(N)n2)CC1 | 99.1 | 94.9 | 102.1 | 100.5 | 97.9
O=c1oc2cc(O)c(Cl)cc2c2ccccc12 | 93.7 | 92.2 | 92.6 | 81.8 | 74.0
SMILES | LAP4 TOR yeast | RPL19A TOR yeast | MEP2-GFP yeast | CIT2-GFP yeast | AGP1 TOR yeast
CN1CCN(C(=O)c2ccc3c(c2)NC(=O)C(C)(C)O3)CC1 | 138.9 | 14.7*[may fluoresce violet] | 258.6*[may fluoresce violet] | ? | ?
COC(=O)N1C(=O)[C@](Cc2ccccc2)(c2ccccc2)N1C(=O)OC | 122.7 | 89.9 | 86.4 | 58.9 | 76.7
O=C(/C=C/c1ccc(F)cc1)c1cc(Br)ccc1O | 101.5 | 105.7 | 109.2 | 117.1 | 109.7
CCOCCCNC(=O)c1ccc(OC2CCN(C(C)=O)CC2)c(OC)c1 | 95.3 | 104.4 | 114.0 | 104.8 | 105.5
CCN(CC)C(=O)Oc1ccc(Cl)c2cccnc12 | 110.6 | 101.1 | 99.9 | 93.6 | 96.2
CCOc1ccccc1C(=O)N1c2ccccc2Sc2ccccc21 | 81.9 | . | 233.3*[may fluoresce violet] | ? | 25.1
CC(=O)Nc1ccc(S(=O)(=O)N2CCN(C)CC2)cc1 | 86.2 | 57.7 | 210.4*[may fluoresce violet] | ? | 15.4
CC(=O)c1ccc2c(c1)OCCOCCOCCO2 | 97.0 | 46.7*[may fluoresce violet] | 574.8*[may fluoresce violet] | ? | ?
CCOC(=O)C1=C(Cc2ccc(C)cc2)C(=O)c2ccccc2C1=O | 167.9* | 100.8 | 112.7 | 82.9 | 81.1
COc1ccc(CNS(=O)(=O)CCNC(=O)c2cccc(OC)c2)cc1 | 106.2 | 97.4 | 95.0 | 112.8 | 107.7
COc1ccc(S(=O)(=O)N(CC(=O)N2CCOCC2)c2ccc(F)cc2)cc1OC | 80.1 | ? | 220.9*[may fluoresce red and violet] | ? | ?
COc1ccc(-c2ncncc2-c2csc(C)n2)c(O)c1OC | 99.3 | 98.0 | 98.7 | 89.5 | 90.9
O=C(Nc1ccc(S(=O)(=O)N2CCCCC2)cc1)C1CCCCC1 | 82.5 | 60.7 | 256.0*[may fluoresce violet] | ? | 16.8
O=C(NCCc1ccccc1)c1ccc(CS(=O)(=O)c2ccc(Br)cc2)o1 | 79.8 | 19.9*[may fluoresce violet] | 159.3 | ? | ?
CC(C)CC(=O)Nc1ccc(C(=O)CN2CCN(c3ccc(O)cc3)CC2)cc1 | 57.5 | 26.4*[may fluoresce violet] | 236.8*[may fluoresce violet] | ? | ?
CCCn1ncc(CN2CCC(C(=O)Nc3cccc(-c4cccc(F)c4)c3)CC2)c1C | 98.6 | 99.4 | 103.1 | 97.4 | 96.0
N#CCC(=O)c1ccccc1Oc1ccc(Cl)cc1 | 90.9 | 101.6 | 87.4 | 84.9 | 87.6
Cc1nc(N2CCN(S(=O)(=O)c3ccccc3C#N)CC2)c2c(-c3cccs3)csc2n1 | 108.2 | 97.8 | 108.9 | 90.4 | 110.9
Cc1ccc(C(=O)N/C(=C/c2ccco2)C(=O)N2CCOCC2)cc1 | 173.5* | 94.2 | 163.9 | 119.8 | 129.7
CCOc1ccc(S(=O)(=O)n2ccnc2C)cc1 | 106.3 | 110.0 | 111.3 | 108.2 | 152.7*
COc1cc2c(cc1OC)CN(C(=S)NC(=O)c1ccccc1)CC2 | 89.8 | 101.3 | 99.1 | 91.0 | 92.7
O=C(Nc1cc(Cl)ccc1F)C1=COCCO1 | 104.1 | 104.1 | 98.6 | 112.5 | 102.7
Cc1cc(C)nc(Nc2n[nH]c(COc3ccc4ccccc4c3)n2)n1 | 104.9 | 96.0 | 104.1 | 93.4 | 100.7
